# An excerpt weighted towards active compounds, which were near 12% of everything screened.
# L3MBTL1 inh – qHTS Assay for the Inhibitors of L3MBTL1; Lethal(3)malignant brain tumor-like protein 1 (Homo sapiens), Q9Y468; actives 0.66% (n = 230,000); AlphaScreen L3MBTL1–H3K9me1 peptide binding; Potency, µM (top dose mostly 57.1 µM), for inactives: at the top dose activity, negative = inhibition, most hits filed as inhibitors; also: % is scaled to controls: 0 for no effect and ±100 for the full control effect; nearly all actives have a fitted effect of over 60% in size
# Target sequence (Q9Y468 whole entry, looked up): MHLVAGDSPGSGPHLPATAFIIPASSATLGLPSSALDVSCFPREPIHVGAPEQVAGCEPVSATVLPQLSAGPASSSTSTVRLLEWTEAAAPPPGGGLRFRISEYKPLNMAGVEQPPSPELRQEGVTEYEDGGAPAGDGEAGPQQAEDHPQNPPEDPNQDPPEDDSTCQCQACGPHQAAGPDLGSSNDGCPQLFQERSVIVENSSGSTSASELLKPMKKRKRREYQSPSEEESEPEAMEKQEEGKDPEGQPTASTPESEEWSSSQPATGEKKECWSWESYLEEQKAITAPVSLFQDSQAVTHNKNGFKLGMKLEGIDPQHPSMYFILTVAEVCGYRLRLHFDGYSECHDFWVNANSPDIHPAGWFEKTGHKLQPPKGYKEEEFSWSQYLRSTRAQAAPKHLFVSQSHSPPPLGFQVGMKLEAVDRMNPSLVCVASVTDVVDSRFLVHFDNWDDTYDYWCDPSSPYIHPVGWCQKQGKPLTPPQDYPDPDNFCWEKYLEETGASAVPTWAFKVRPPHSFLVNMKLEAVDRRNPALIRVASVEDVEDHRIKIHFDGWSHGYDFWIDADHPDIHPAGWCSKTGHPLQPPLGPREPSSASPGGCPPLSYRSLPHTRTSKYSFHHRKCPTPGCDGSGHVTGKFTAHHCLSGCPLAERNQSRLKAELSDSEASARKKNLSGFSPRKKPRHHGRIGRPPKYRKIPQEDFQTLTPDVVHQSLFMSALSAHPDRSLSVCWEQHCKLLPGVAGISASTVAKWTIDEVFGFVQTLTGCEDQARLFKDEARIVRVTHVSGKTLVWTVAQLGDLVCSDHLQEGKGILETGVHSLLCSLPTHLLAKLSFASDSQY
#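 First, the protein-peptide complex forms for 30 min at room temperature (L3MBTL1 50 nM, biotinylated H3K9me1 peptide 75 nM). Next, compounds are pin-transferred and incubated 30 min. Finally, AlphaScreen beads are added and read after 30 min.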
# JMJD2A Tudor inh – qHTS Assay for Inhibitors of JMJD2A-Tudor Domain | Lysine-specific demethylase 4A (Homo sapiens), O75164 | AlphaScreen JMJD2A-Tudor / H3K4me3 peptide binding | Potency, µM (top dose mostly 114 µM), without a hit: at the top dose activity change, negative = inhibition, hits mostly inhibitors | actives 4.4% (n = 390,000) | AID 504339, 2011; also: % is scaled to controls: 0 for no effect and ±100 for the full control effect; nearly all actives have a fitted effect of over 50% in size
# HP1b binding inh – HTS for Inhibitors of HP1-beta Chromodomain Interactions with Methylated Histone Tails; AID 540317, 2011; AlphaScreen HP1-beta / biotin-H3K9me3 peptide binding; Chromobox protein homolog 1 (Homo sapiens), P83916; actives 0.56% (n = 390,000); Potency, µM (top dose mostly 114 µM), without a hit: at the top dose activity change, negative = inhibition, usual class: inhibitors; also: nearly all actives have a fitted effect of over 70% in size
#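 HP1-beta protein (50 nM final) preincubated 30 min at room temperature with biotinylated H3(1-18)K9me3 peptide (50 nM) in PBS pH 7.4, 0.01% Tween-20, then compound added for 30 min. AlphaScreen streptavidin donor/nickel chelate acceptor beads (10 ug/mL final), 30 min dark, luminescence read.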
# BAZ2B inh – qHTS Assay for Inhibitors of BAZ2B; Bromodomain adjacent to zinc finger domain protein 2B (Homo sapiens), Q9UIF8; AlphaScreen BAZ2B-H3K14Ac peptide displacement; Potency, µM (top dose mostly 114 µM), for the others: at the top dose activity change, negative = inhibition, actives largely listed as inhibitors; actives 4.4% (n = 360,000); AID 504333, 2011; also: % is scaled to controls: 0 for no effect and ±100 for the full control effect; nearly all actives have a fitted effect of over 60% in size
#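 In this displacement format the biotinylated H3(5-23) peptide acetylated at Lys14 serves as ligand at 50 nM, with BAZ2B at 50 nM in PBS pH 7.4 containing 0.01% Tween-20. Donor and acceptor beads are 10 ug/mL final.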
# G9a block – qHTS Assay for Inhibitors of Histone Lysine Methyltransferase G9a. Potency, µM (doses to about 102 µM), inactives show top-dose activity, negative = inhibition, actives largely listed as inhibitors. actives 8.8% (n = 350,000). G9a H3K9 monomethylation, AlphaScreen, 2 h. AID 504332, 2011; also: % is scaled to controls: 0 for no effect and ±100 for the full control effect; nearly all actives have a fitted effect of over 75% in size
#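 Signal arises when biotinylated H3K9 peptide, once monomethylated, bridges streptavidin donor and antibody-captured acceptor beads. Enzyme at 20 nM was preincubated 15 min with test compounds; peptide 500 nM and SAM 20 uM then reacted for 2 h.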
# Sfp PPTase inh – qHTS Assay for Inhibitors of Bacillus subtilis Sfp phosphopantetheinyl transferase (PPTase) | 4'-phosphopantetheinyl transferase ffp (Bacillus subtilis), Q9F4F7 | Biochemical Sfp PPTase activity, qHTS | Potency, µM, inactives show largest response in the series, negative = inhibition, usual class: inhibitors | actives 3.5% (n = 310,000);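 also: the enzyme is Sfp with the accession as filed and its product quenches rhodamine fluorescence; 0% = enzyme reaction without inhibitor and -100% = no enzyme wells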
#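 Fluorescence-quenching assay: 15 nM Sfp-PPTase preincubated 15 min at room temperature with compound, then 5 uM rhodamine-CoA and 12.5 uM BHQ-2-labelled YbbR peptide added. Fluorescence (ex 525/em 598 nm) read at start and after 30 min; difference gives rate.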
# The depositor's hits bear a star; u = inconclusive; x = no result shown; [ ] = dose if it differs, or a comment. Calls follow the shape of the dose curve; as a rule, active = well fitted curve in the direction sought with a large enough effect; inconclusive = small, poorly fitted or top-dose-only effect, or another doubt; inactive = no such curve, though single readings can be large; an effect the other way counts as inactive or inconclusive. Potency is read from the fitted curve at half-maximal effect.
SMILES,L3MBTL1 inh,JMJD2A Tudor inh,HP1b binding inh,BAZ2B inh,G9a block,Sfp PPTase inh
CCOC(=O)C(C(=O)c1ccccc1)[C@H](CCc1ccccc1)NC(=O)OC (some centres not stated),x,x,x,x,x,4%
Cc1cccc(NC(=O)c2oc3ccccc3c2NC(=O)c2cc(=O)c3cc(Cl)ccc3o2)c1,x,-3%,32%,-7%,-29%[59 µM],x
Cc1ccc2[nH]c(CSc3nnc(NC(=O)COc4ccccc4C)s3)cc(=O)c2c1,x,-3%,13%[57 µM],12%,-10%[59 µM],x
Cc1occc1-c1nnc(SCCCC(=O)c2ccc(F)cc2)n1C,-4%,-29%,7%,u,50µM*,50µM*
O=C(Cn1cnc([N+](=O)[O-])n1)N/N=C/c1ccc(O)cc1O,x,63µM*,34%,28µM*,-30%,-13%
CC(=O)Nc1nonc1-c1nnc(SCC(=O)N(C)c2ccccc2)n1C,x,-11%,37%,-7%,1%[59 µM],x
COC(=O)Nc1cc(C(=O)c2ccc(Cl)cc2Cl)c[nH]1,x,u,-18%,u,50µM*,-17%
CCOC(=O)C1=C(O)/C(=C/c2cc(OC)c(O)c(OC)c2)SC1=Nc1ccc(OC)cc1,-6%,-21%,9%,-34%,8.9µM*,-24%
N#C/C(=C\c1ccc([N+](=O)[O-])cc1)C(=O)NCCCn1ccnc1,x,-16%,-9%,u,-43%[59 µM],-9%
COCC(=O)N1CCC2(CCCN(c3ncccn3)C2)CC1,x,x,x,x,5%[12.7 µM],11%
Cc1ccc(-c2csc(=Nc3ccccc3)n2Cc2ccc3c(c2)OCO3)cc1,x,56µM*,u,8.9µM*,11µM*,x
COc1ccc(C(=O)CN2CCN(S(=O)(=O)c3cccc([N+](=O)[O-])c3)CC2)cc1OC,-7%,-10%,32%,4%,8.9µM*,35µM*
COc1ccccc1/C=C1/C(=O)ON=C1C,x,-21%,7%,-19%,-34%[12.7 µM],-28%
C#CCOCCOCCOCCNc1nc(N2CCN(C(=O)[C@H](CCCCN)n3cc([C@@H](N)CC(C)C)nn3)CC2)nc(N2CCN(C(=O)[C@H](Cc3ccc(O)cc3)n3cc([C@@H](N)CC(C)C)nn3)CC2)n1,-25%,79µM*,-7%,56µM*,4%[12.7 µM],20%
O=C(O)c1cc(NN=C2CCN(Cc3ccccc3)CC2)ccc1Cl,-7%,-23%,23%,15%,x,-17%
CCC1OC(=O)C(C)[C@@H](O[C@H]2C[C@@](C)(OC)C(O)C(C)O2)C(C)[C@@H](O[C@@H]2OC(C)CC(N(C)C)C2O)[C@@](C)(O)CC(C)C2NC(COCCOC)O[C@H](C2C)[C@@]1(C)O (some centres not stated),x,x,x,x,-4%[2.33 µM],6%
O=C(Nc1ccccc1)c1ccc2c(O)c(S(=O)(=O)c3ccc(Cl)cc3)c(=O)[nH]c2c1,x,-32%,7%,u,-48%[59 µM],x
Cc1ccc(NC(=O)CN2C(=O)S/C(=C\c3cccn3-c3cccc(C(=O)O)c3)C2=O)c(C)c1,u,22µM*,50µM*,40µM*,u,50µM*
N#CC(C#N)=C1C=CC=CN1/C(=C\c1ccccc1Cl)C(=O)c1ccccc1,-2%,50µM*,u,u,14µM*,u
Cc1ccccc1C(=O)N1c2ncnn2C2(CCCCC2)[C@@H]2CCCC[C@@H]21,x,-9%,43%,-11%,-8%[59 µM],x
COc1ccc(N2CCN(C(=O)CSc3c4c(nc5ccc(Cl)cc35)CCCC4)CC2)cc1,x,22µM*,-27%,x,11µM*,x
CC1(C)Cc2c(C#N)c(SCc3ccccc3)nc(N3CCOCC3)c2CO1,7%,-8%,20%,3%,-32%[0.0925 µM],-13%
COC(=O)[C@@]1(Cc2ccc(OC)cc2)[C@H]2c3cc(C(=O)N(C)C)n(Cc4ccccc4)c3C[C@H]2CN1C(=O)c1ccccc1,x,x,x,x,x,-2%
CCOc1ccc2nc(N=NC3=C(O)CC(C)(C)CC3=O)sc2c1,x,u,u,45µM*,u,-16%
O=C(CSc1nc(=O)n(CCN2CCOCC2)c2c1CCC2)Nc1ccccc1,x,-10%,8%,-3%,6%[59 µM],x
SMILES,L3MBTL1 inh,JMJD2A Tudor inh,HP1b binding inh,BAZ2B inh,G9a block,Sfp PPTase inh
CCOC(=O)/C(CCC[N+](C)(CC)CC)=N\O,11%,u,u,-32%,11µM*,-5%
C=CCNC(=O)c1ccccc1NS(=O)(=O)c1ccc(SC)cc1,3%[11.4 µM],-1%,34%,1%,-4%[12.7 µM],11%
Cc1cc(F)ccc1NC(=O)C1CCCN(S(=O)(=O)c2ccc3c(c2)CCCC(=O)N3)C1 (configuration not stated),x,-17%,-5%,10%[57.1 µM],-8%[59 µM],x
O=c1c2[nH]c3ccccc3c2nc(SCc2cccc(F)c2)n1-c1ccccc1,x,-4%,24%[57 µM],-2%,0%[59 µM],x
CC1=NN(C(N)=S)C(=O)C1N=Nc1ccccc1C (configuration not stated),13%,-25%,-1%,-11%,1%[59 µM],-3%
Cc1ccc(-c2nc(=S)c3c(n2Cc2ccco2)CC(C)(C)OC3)cc1,-7%,-9%[57.1 µM],25%,-33%,-26%[0.0925 µM],56µM*
O=C(c1ccc2c(c1)N(Cc1ccc(F)cc1)C(=O)c1ccccc1S2=O)N1CCC(Cc2ccccc2)CC1 (configuration not stated),x,-18%,21%,-22%,u,x
CN=c1scc(C)n1/N=C/c1ccc(O)c(O)c1O,x,50µM*,u,25µM*,u,25µM*
O=c1[nH]c(SCc2n[nH]c(=S)n2-c2ccccc2)nc2sc3c(c12)CCC3,x,56µM*,-8%,-33%,2µM*,u
COc1ccc(CNc2ncnc3cc(OC)c(OC)cc23)cc1,2%,-21%[11.4 µM],55%,12%,40µM*,1%
CCOC(=O)c1cc(-c2ccc(F)cc2)n(CCC(=O)NC2CCC(C)CC2)c1C (configuration not stated),x,-23%,-9%,-3%,-7%[59 µM],x
O=C(COC(=O)/C=C/c1ccco1)NCc1ccco1,x,79µM*,-10%,45µM*,32µM*,50µM*
CCC(C)Nc1nc(N)c([N+](=O)[O-])c(N2CCCCCC2)n1 (configuration not stated),x,u,-28%,50µM*,-46%,-2%
O=C(CC1C(=O)NCCN1Cc1ccccc1C(F)(F)F)NC1CCCCC1 (configuration not stated),x,-6%,31%,-9%[57.1 µM],40µM*,-7%

# Bioassay records: PubChem, National Center for Advancing Translational Sciences (NCATS)
